# T cruzi growth-1 – inhibitors of T. cruzi proliferation. T. cruzi beta-gal in NIH3T3, GalScreen luminescence, 90 h. AID 624255. actives 5.9% (n = 77,000). inhibition, % at 8.34 µM;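 active = mean inhibition above about 93%, with at least 55% of replicates each passing it, limit read from the data, passing the limit was not always enough; inconclusive = only one of those two conditions holds; inactive = neither condition holds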
# C diff growth – inhibitors of Clostridium difficile growth; Clostridium difficile clinical isolate growth, OD600, 24 h; active compounds read low; growth activity, negative = inhibition, % at 16 µg/mL (by protocol); actives 0.25% (n = 86,000);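 active = mean growth activity at or below -80% and every replicate also at or below -80%; inconclusive = mean at or below -80% but some replicate above -80%; inactive = mean growth activity above -80%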;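 also: 0% = DMSO wells and -100% = levofloxacin 16 µg/mL wells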
# T cruzi growth-2 – Trypanosoma cruzi proliferation inhibition. shares compounds with T cruzi growth-1. T. cruzi beta-gal in NIH3T3, GalScreen luminescence, 90 h. inhibition, % at 8.35 µM. actives 72% (n = 5,600);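 active = mean replicate inhibition above about 95% and at least 55% of replicates individually reaching it, limit read from the data; inconclusive = only one of the two criteria is met; inactive = neither criterion is met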
# T cruzi growth-3 – Trypanosoma cruzi proliferation inhibition; shares compounds with T cruzi growth-1; T. cruzi beta-gal in NIH3T3, GalScreen luminescence, 90 h; inhibition, % at 2.09 µM; actives 21% (n = 5,600); AID 651740;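 active = mean inhibition above about 95%, with at least 55% of replicates also reaching it, limit read from the data; inconclusive = meets just one of the two conditions; inactive = meets neither condition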;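 also: plate controls were neutral control median for no effect and positive control median for full effect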
# 3T3 cytotox – kills mouse NIH/3T3 fibroblasts; shares compounds with T cruzi growth-1; NIH/3T3 viability, CellTiter-Glo ATP luminescence, 90 h; cytotoxicity (signal decrease), % at 8.35 µM; actives 14% (n = 5,600);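 active = mean signal decrease across replicates above about 35% based on untreated-well scatter, with enough replicates individually passing, limit read from the data; inconclusive = no rule stated though some were filed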;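 also: 0% = median of neutral control wells and 100% = median of positive control wells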
# NIH3T3 tox 2 – kills mouse NIH/3T3 fibroblasts; shares compounds with T cruzi growth-1; NIH/3T3 viability, CellTiter-Glo ATP luminescence, 90 h; inhibition, % at 24.9 µM; actives 56% (n = 5,600); AID 651744;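 active = mean loss of cell viability signal at or above a set limit, and enough replicates individually reaching it; inconclusive = meets only the mean limit or only the replicate share; inactive = meets neither condition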;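 also: 0% = median of neutral control wells and 100% = median of positive control wells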
# Numbers without * were called inactive; ? = inconclusive; . = no result given. This is one part of a sample in which hits are shown more often than they occur.
SMILES,T cruzi growth-1,C diff growth,T cruzi growth-2,T cruzi growth-3,3T3 cytotox,NIH3T3 tox 2
C[C@@H]1CCCCO[C@H](CN(C)C(=O)c2ccccc2)[C@@H](C)CN([C@H](C)CO)C(=O)c2cc(NS(=O)(=O)c3cn(C)cn3)ccc2O1,43,.,.,.,.,.
C[C@@H]1CCCCO[C@@H](CN(C)C(=O)c2ccccc2)[C@H](C)CN([C@@H](C)CO)C(=O)c2cc(NC(=O)Nc3ccc(C(F)(F)F)cc3)ccc2O1,102*,3,105*,108*,-8,-6
C[C@H](CO)N1C[C@H](C)[C@H](CN(C)C(=O)Nc2ccc(C(F)(F)F)cc2)Oc2c(NC(=O)c3cnccn3)cccc2C1=O,36,-3,.,.,.,.
CN1c2ccc(-c3ccc(F)cc3)cc2[C@@H]2[C@@H](CCN2C(=O)Cc2ccccn2)[C@@H]1CO,56,-13,.,.,.,.
O=C(C[C@H]1CC[C@H]2[C@@H](COC[C@H](O)CN2C(=O)Nc2cc(Cl)cc(Cl)c2)O1)N1CCCCC1,99*,.,109*,39,11,20
COc1ccc(S(=O)(=O)N(C)C[C@H]2Oc3cc(C#CC4CCCCC4)ccc3S(=O)(=O)N([C@@H](C)CO)C[C@H]2C)cc1,80,.,.,.,.,.
CN1c2ccc(C#Cc3cccnc3)cc2[C@@H]2[C@@H](CCN2C(=O)C2CC2)[C@H]1CO,99*,-5,96*,17,8,25*
O=C(N[C@H]1C=C[C@@H](CC(=O)N2CCC(Cc3ccccc3)CC2)O[C@@H]1CO)c1cnccn1,20,0,.,.,.,.
CO[C@H]1CN(C)C(=O)c2cc(NC(=O)Cc3ccccc3)ccc2OC[C@@H](C)N(CC2CC2)C[C@@H]1C,31,1,.,.,.,.
CN1[C@@H]2c3ccc(C4=CCCC4)c(=O)n3C[C@H]1[C@H](CO)[C@H]2C(=O)NC1Cc2ccccc2C1,71,1,.,.,.,.
CC(C)NC(=O)N1CCCCN2[C@H](CO)[C@@H](c3ccc(C#C[C@@H](C)O)cc3)[C@H]2C1,47,1,.,.,.,.
N#C[C@H]1[C@@H](c2ccc(/C=C/c3ccccc3)cc2)[C@@H](CO)N1C(=O)C1CCCC1,?,9,95*,50,23,27*
CN(C)CC(=O)N[C@H]1CC[C@@H](CCNC(=O)C2CC2)O[C@@H]1CO,.,-9,.,.,.,.
C[C@@H]1CN([C@@H](C)CO)C(=O)Cc2cc(NC(=O)CCCCCC(=O)Nc3ccccc3N)ccc2O[C@H]1CN(C)Cc1ccc2c(c1)OCO2,.,-7,.,.,.,.
COCC(=O)N(C)C[C@@H]1[C@H](c2ccc(-c3cccnc3)cc2)[C@@H](CO)N1C(C)=O,100*,0,-70,-21,-30,-27
COc1ccc(CNC(=O)C[C@@H]2C[C@@H]3c4cc(NC(=O)C5CCC5)ccc4O[C@@H]3[C@@H](CO)O2)cc1,-36,3,.,.,.,.
CO[C@@H]1CN(C)C(=O)c2cc(NC(=O)CC(F)(F)F)ccc2OC[C@@H](C)N(C(=O)C2CCCC2)C[C@H]1C,-16,.,.,.,.,.
COCC#Cc1cnc2c(c1)C(=O)N([C@@H](C)CO)C[C@@H](C)[C@H](CN(C)S(=O)(=O)c1ccccc1)O2,-3,3,.,.,.,.
CCCc1cn(CC[C@H]2CC[C@H](NC(=O)C3CCOCC3)[C@H](CO)O2)nn1,-4,-2,.,.,.,.
CCCC(=O)Nc1ccc2c(c1)OC[C@H](C)N(C(=O)c1cccnc1)C[C@@H](C)[C@H](OC)CN(C)C2=O,100*,.,61,-25,11,-8
COc1ccc(CN(C)C[C@H]2OCCCC[C@@H](C)Oc3ccc(NS(=O)(=O)c4ccc(Cl)cc4)cc3C(=O)N([C@H](C)CO)C[C@H]2C)cc1,119*,1,115*,92,34,106*
C[C@H](O)C#Cc1ccc2c(c1)O[C@@H](CN(C)C(=O)Nc1ccccc1)[C@@H](C)CN([C@H](C)CO)S2(=O)=O,64,5,.,.,.,.
C[C@@H]1CN([C@@H](C)CO)C(=O)c2cccc(NC(=O)NC3CCCCC3)c2O[C@@H]1CN(C)C,.,-4,.,.,.,.
O=C(c1cnccn1)N1CC[C@@H]2[C@H](CO)Nc3ccc(-c4ccccc4F)cc3[C@@H]21,97,-10,.,.,.,.
COc1cccc(C(=O)Nc2ccc3c(c2)OC[C@H](C)N(C)C[C@H](C)[C@@H](OC)CN(C)C3=O)c1,.,-5,.,.,.,.
SMILES,T cruzi growth-1,C diff growth,T cruzi growth-2,T cruzi growth-3,3T3 cytotox,NIH3T3 tox 2
C[C@@H]1CN([C@@H](C)CO)S(=O)(=O)c2ccc(C3=CCCCC3)cc2O[C@H]1CN(C)C(=O)Cc1ccncc1,81,-2,.,.,.,.
CN1CCCCN2[C@H](C1)[C@@H](c1ccc(-c3cccnc3)cc1)[C@@H]2CO,81,-2,.,.,.,.
OC[C@H]1[C@H](c2ccc(C#CC3(O)CCCC3)cc2)[C@@H]2CN(Cc3ccncc3)CCCCN12,6,-1,.,.,.,.
Cc1cccc(S(=O)(=O)N2C[C@H]3[C@@H](c4ccccc42)[C@@H](CO)N3CC2CCCC2)c1,99*,38,104*,93,24,103*
Cc1ccc(S(=O)(=O)N(C)C[C@@H]2Oc3ncc(C#Cc4cccc(F)c4)cc3C(=O)N([C@H](C)CO)C[C@@H]2C)cc1,121*,5,99*,51,?,52*
COc1ccc(S(=O)(=O)N2CCCCN3[C@@H](CO)[C@H](c4ccc(C5=CCCC5)cc4)[C@@H]3C2)cc1,?,10,104*,88,27,104*
CO[C@@H]1CN(C)C(=O)c2cccc(C#N)c2OCC[C@@H]2CC[C@@H](OC)[C@@H](CN(C)C(=O)[C@H]1C)O2,15,-1,.,.,.,.
CC(C)NC(=O)Nc1ccc2c(c1)C(=O)N([C@H](C)CO)C[C@@H](C)[C@@H](CN(C)Cc1ccccc1)OCCCC[C@@H](C)O2,36,4,.,.,.,.
CO[C@@H]1CN(C)C(=O)c2cc(NC(=O)NC3CCCC3)ccc2OC[C@H](C)N(CC2CC2)C[C@@H]1C,.,-1,.,.,.,.
OC[C@@H]1[C@H](c2ccc(-c3cccnc3)cc2)[C@@H]2CN(Cc3ccccn3)CCCCN12,95,-4,.,.,.,.
Cc1ccc(S(=O)(=O)Nc2ccc3c(c2)C(=O)N([C@H](C)CO)C[C@H](C)[C@@H](CN(C)CC2CCCCC2)O3)cc1,-18,-1,.,.,.,.
CCNC(=O)[C@@H]1[C@@H](CO)[C@@H]2Cn3c(ccc(-c4cncnc4)c3=O)[C@@H]2N1Cc1ccc2c(c1)OCO2,62,-4,.,.,.,.
OC[C@H]1[C@@H](c2ccc(C#CC3(O)CCCC3)cc2)[C@H]2CN(Cc3ccncc3)CCCCN21,5,0,.,.,.,.
C[C@@H]1CN([C@@H](C)CO)C(=O)c2cccc(N(C)C)c2O[C@@H]1CN(C)Cc1ccc(C(F)(F)F)cc1,104*,7,-25,4,20,?

# High-throughput results as filed in PubChem BioAssay.
